From PubChem
Only some compounds are listed: those with a hit (about 1.6% of all), similar ones and a draw of the others.
KCNQ2 inh: blocks the rat KCNQ2 potassium channel | O88943 | CHO-K1 KCNQ2, FluxOR thallium flux, 20 min; stronger effect = lower value | B-score at 10 µM | hit rate 1.1% among 310,000 | AID 2156;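 active = fluorescence ratio B-score at most minus 3 library SDs, with starting brightness B-score within 2 library SDs, cut at about -5.5 in these data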
Target sequence (O88943 whole entry, looked up): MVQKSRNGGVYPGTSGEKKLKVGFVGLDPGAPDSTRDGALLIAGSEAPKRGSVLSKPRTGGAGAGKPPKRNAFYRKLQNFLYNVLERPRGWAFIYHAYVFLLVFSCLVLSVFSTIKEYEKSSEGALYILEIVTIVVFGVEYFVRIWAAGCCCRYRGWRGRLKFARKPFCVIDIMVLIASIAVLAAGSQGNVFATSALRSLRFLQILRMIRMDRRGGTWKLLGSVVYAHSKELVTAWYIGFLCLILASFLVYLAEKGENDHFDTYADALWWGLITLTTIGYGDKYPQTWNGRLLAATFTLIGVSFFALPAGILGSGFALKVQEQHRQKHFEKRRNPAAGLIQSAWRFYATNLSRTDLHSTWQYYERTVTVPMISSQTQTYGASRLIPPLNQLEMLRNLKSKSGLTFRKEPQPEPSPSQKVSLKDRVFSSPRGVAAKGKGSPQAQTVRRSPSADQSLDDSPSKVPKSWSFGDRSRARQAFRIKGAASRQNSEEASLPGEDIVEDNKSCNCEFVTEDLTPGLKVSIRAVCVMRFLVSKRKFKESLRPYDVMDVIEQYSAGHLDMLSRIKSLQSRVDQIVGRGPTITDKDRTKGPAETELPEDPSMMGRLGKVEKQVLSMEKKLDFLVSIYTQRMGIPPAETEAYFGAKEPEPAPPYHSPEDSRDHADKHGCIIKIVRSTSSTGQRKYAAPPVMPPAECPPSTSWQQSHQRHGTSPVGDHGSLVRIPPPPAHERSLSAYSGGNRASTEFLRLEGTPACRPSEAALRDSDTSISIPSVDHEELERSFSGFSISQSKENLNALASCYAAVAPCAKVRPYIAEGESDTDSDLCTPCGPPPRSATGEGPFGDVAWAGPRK
KCNQ2 pot: potentiators of rat KCNQ2 potassium channel. hit rate 0.54% among 310,000. AID 2239. CHO-K1 KCNQ2, FluxOR thallium flux fluorescence; stronger effect = higher value. O88943. B-score at 10 µM;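 active = fluorescence ratio B-score at least 3 SD of library B-scores, with initial fluorescence B-score within 3 of them, cut at about 5.3 in these data; same plate scores as AID 2156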;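 also: B-score of peak minus minimum over baseline fluorescence ratio after K+ and Tl+ stimulus; positive B-score means potentiation of KCNQ2 with more thallium influx and brighter signal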
Kir21 conf inh: confirmation of mouse Kir2.1 potassium channel inhibitors; shares compounds with KCNQ2 pot; Kir2.1-expressing cells, FluxOR thallium flux fluorescence; stronger effect = lower value; Tl flux remaining, % of negative control (stronger effect = lower value), % at 10 µM; hit rate 41% among 2,300; AID 2032;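 active = Primary-screen hit whose thallium flux fell at least 3 control SD below untreated wells in both duplicates, with normal baseline fluorescence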;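 also: 0% = blank wells without stimulus and 100% = stimulated no-compound controls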
HEK293 ctr: parental HEK293 activity in Kir2.1 inhibitor counter-screen. FluxOR signal as % of negative control (100 = no effect), % at 10 µM. parental HEK293 cells, FluxOR thallium flux fluorescence; 0% = unstimulated blank wells. hit rate 19% among 2,300. shares compounds with KCNQ2 pot;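 active = dye signal at least 3 control SD above or below untreated wells in both duplicates, raw fluorescence within 3, either direction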;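 also: percent is based on the flux ratio of peak minus minimum fluorescence over baseline F0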
CHO-K1 Tl ctr: alters thallium flux in parental CHO-K1 cells, KCNQ2 counter-screen; shares compounds with KCNQ2 pot; FluxOR thallium flux fluorescence; zero = vehicle mean+3SD, 100% = vehicle-minus-blank window; activity increase over 3SD of controls, % at 10 µM; hit rate 43% among 1,200; AID 2282;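 active = signal rise of at least 3 SD above the untreated control mean, in both duplicate wells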;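 also: counter screen of KCNQ2 potentiator hits so any rise reflects channel-independent effects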
KCNQ1 sel pot: human KCNQ1 counter-target activity of KCNQ2 potentiators; shares compounds with KCNQ2 pot; CHO KCNQ1 stable, FluxOR thallium flux fluorescence; beyond 3SD, as % of vehicle-control signal; activation over 3SD threshold, % at 10 µM; hit rate 28% among 1,200; AID 2283;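 active = fluorescence ratio rise of at least 3 SD of vehicle wells above their mean, in both replicate wells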;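 also: 0% = vehicle mean plus 3 SD and 100% = vehicle minus unstimulated blank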
KCNQ2 pot confirm: rat KCNQ2 channel potentiator confirmation | shares compounds with KCNQ2 pot | CHO-KCNQ2 cells, FluxOR thallium flux fluorescence | potentiation, less the hit threshold, % at 10 µM | hit rate 68% among 1,200 | AID 2287;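 active = fluorescence ratio rising 3 SD or more over the vehicle control mean in both replicates, plus primary screen hit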;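 also: peak minus minimum thallium fluorescence divided by baseline after K/Tl stimulus; 0% = vehicle mean plus 3 SD and 100% = vehicle minus unstimulated blank difference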
Kir21 spec: selectivity of KCNQ2 potentiators: effect on mouse Kir2.1. shares compounds with KCNQ2 pot. HEK293 Kir2.1, FluxOR thallium flux fluorescence. activity over 3SD threshold, % at 10 µM. hit rate 2% among 1,200;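 active = fluorescence ratio rise of at least 3 SD above the vehicle-control mean, seen in both replicates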;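 also: 0% = vehicle mean plus 3 SD and 100% = vehicle minus no-stimulus blank window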
KCNQ2 W236L MoA: KCNQ2 potentiators acting on retigabine-insensitive rat KCNQ2 W236L mutant. shares compounds with KCNQ2 pot. CHO KCNQ2-W236L, automated patch clamp current. current increase over 3SD of negative controls (%), stronger effect = higher value, % at 25 µM. hit rate 10% among 940. AID 2558;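 active = current increase at least 3 SD of the untreated controls above them in both duplicate recordings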
Numbers without * were called inactive; i = inactive; nt = no result given.

SMILES	KCNQ2 inh	KCNQ2 pot	Kir21 conf inh	HEK293 ctr	CHO-K1 Tl ctr	KCNQ1 sel pot	KCNQ2 pot confirm	Kir21 spec	others
Cc1ccccc1C(=O)NC(CC(C)C)C(=O)Nc1ccc(F)c([N+](=O)[O-])c1 (stereo not given)	i	nt	nt	nt	nt	nt	nt	nt
CCCCNC(=O)C(=O)NCC1CCCN1S(=O)(=O)c1cccs1 (stereo not given)	i	0.16	nt	nt	nt	nt	nt	nt
CNC(=O)c1nnsc1S(=O)c1ccc(Cl)cc1 (stereo not given)	i	nt	66%*	65%*	nt	nt	nt	nt
NC(=O)c1cc(S(=O)(=O)N2CCc3ccccc3C2)cs1	i	0.57	nt	nt	nt	nt	nt	nt
COc1cccc(NC(=O)NCCCSC2CCCCC2)c1	i	6.5*	i	i	-5	-16	13*	-25	KCNQ2 W236L MoA=i
CC(=O)C1C(c2cccc(F)c2)c2c(n[nH]c2C)CC1(C)O (stereo not given)	i	0.05	nt	nt	nt	nt	nt	nt
COCCn1c(SCC(=O)Nc2cc(C)on2)nnc1C(C)C	i	1.6	nt	nt	nt	nt	nt	nt
CCc1nnc(NC(=O)c2nc(S(=O)(=O)Cc3ccc(C)cc3)ncc2Cl)s1	i	15*	nt	nt	-22	-16	63*	-53	KCNQ2 W236L MoA=26%*
O=C(CCC1CCCCC1)Nc1ccccc1-c1ccccc1	i	12*	i	i	38*	-12	74*	-41	KCNQ2 W236L MoA=i
CCc1ccc(CNC(=O)c2ccc3nc(C4CCCCC4)oc3c2)nc1	i	17*	nt	nt	-11	17*	9.2*	-45	KCNQ2 W236L MoA=i
CN1CCN(CC(=O)N2c3ccccc3C(C)(c3ccccc3)CC2(C)C)CC1 (stereo not given)	i	nt	58%*	i	nt	nt	nt	nt
CCC(C)NC(=O)CN(c1ccc(Cl)c(Cl)c1)S(C)(=O)=O (stereo not given)	i	1.1	nt	nt	nt	nt	nt	nt
O=C(C1CCC1)N1CCN(c2ccc(Cl)cc2)CC1	i	nt	nt	nt	nt	nt	nt	nt
O=C(CCc1nc2ccccc2c(=O)[nH]1)N1CCCc2ccccc21	i	1.6	nt	nt	nt	nt	nt	nt
COc1cc(OC)c(NS(=O)(=O)c2cc(Br)cnc2N)cc1Cl	i	0.48	72%*	72%*	nt	nt	nt	nt
COc1ccc(C)cc1NC(=O)CNC(=O)c1sc2ccccc2c1Cl	i	nt	nt	nt	nt	nt	nt	nt
CCOC(=O)C1=C(C)NC(SC)=C(C#N)C1CC(C)C (stereo not given)	i	nt	74%*	i	nt	nt	nt	nt
COc1ccc(OC)c(C(=O)NC2CCSc3ccccc32)c1 (stereo not given)	i	nt	nt	nt	nt	nt	nt	nt
CC12CCC(=O)N1C(C(=O)Nc1nc3ccc(S(C)(=O)=O)cc3s1)CS2 (stereo not given)	i	0.59	nt	nt	nt	nt	nt	nt
Cc1ccc(S(=O)(=O)Oc2ccccc2/C=N/N=C(N)N)cc1	i	nt	46%*	i	nt	nt	nt	nt
CCOC(=O)CSc1nnc(NC(=O)CN2CCCCC2)s1	i	nt	nt	nt	nt	nt	nt	nt
CCCC1=NN2C(=N)/C(=C\c3cc(C)n(Cc4ccccc4)c3C)C(=O)N=C2S1	i	12*	i	i	21*	-13	-4	-36	KCNQ2 W236L MoA=i
c1ccc(CNc2c3ccccc3nc3ccccc23)cc1	i	1.1	24%*	i	nt	nt	nt	nt
O=c1cc(N2CCCC2)c2ccccc2o1	i	0.09	nt	nt	nt	nt	nt	nt
CCOC(=O)Cn1c(=N)n(CCOc2ccc(Br)cc2)c2ccccc21	i	nt	36%*	i	nt	nt	nt	nt
SMILES	KCNQ2 inh	KCNQ2 pot	Kir21 conf inh	HEK293 ctr	CHO-K1 Tl ctr	KCNQ1 sel pot	KCNQ2 pot confirm	Kir21 spec	others
CCCc1cc(C(=O)N2CCCN(C)CC2)cs1	i	1.6	nt	nt	nt	nt	nt	nt
CCC(Sc1nc(N)c(NC(=O)c2ccc(Br)o2)c(=O)[nH]1)C(=O)O (stereo not given)	i	nt	nt	nt	nt	nt	nt	nt
CC1(C)CC(NC(=O)C(Cl)(Cl)Cl)CC(C)(C)N1	i	nt	nt	nt	nt	nt	nt	nt
COc1cccc(CNC(=O)CSCc2cnn(-c3ccccc3)c2-n2cccc2)c1	i	nt	i	i	nt	nt	nt	nt
O=c1[nH]c(-c2ccccc2)ncc1Oc1ccccc1	i	nt	nt	nt	nt	nt	nt	nt
CC(C)CN(C(=O)COC(=O)CNC(=O)c1sc2ccccc2c1Cl)C1CCS(=O)(=O)C1 (stereo not given)	i	0.6	i	75%*	nt	nt	nt	nt
O=C(Nc1ccc(S(=O)(=O)Nc2ncccn2)cc1)c1ccccc1Br	i	1.1	nt	nt	nt	nt	nt	nt
CC(=O)NC(Cc1ccc(F)cc1)C(=O)NC1CCN(C(=O)Nc2ccc(F)cc2)CC1 (stereo not given)	i	0.22	nt	nt	nt	nt	nt	nt
CC(C)CC(=O)NC(C)C(c1cccs1)N1CCOCC1 (stereo not given)	i	1.5	nt	nt	nt	nt	nt	nt
O=C(CSc1nnc(Cc2ccccc2)c(=O)[nH]1)Nc1ccccc1	i	nt	nt	nt	nt	nt	nt	nt
CCCn1c2ccccc2c2cnn(CC(=O)N3CCN(C4CCCCC4)CC3)c(=O)c21	i	9*	i	i	-7	35*	20*	-46	KCNQ2 W236L MoA=i
S=C(NCc1ccccc1)NCc1cccc(Cl)c1	i	nt	nt	nt	nt	nt	nt	nt
Cc1ccc2c(c1)c1c(n2CC(O)CNC2CCCCC2)CCCC1 (stereo not given)	i	nt	51%*	i	nt	nt	nt	nt
COc1ccc(OC)c(S(=O)(=O)N2CCC(C(=O)NCc3ccc4c(c3)OCO4)CC2)c1	i	1.9	nt	nt	nt	nt	nt	nt
Cc1cccc(NC(=O)C(=O)NNC(=O)c2ccc(C(C)(C)C)cc2)c1	i	16*	i	i	22*	4.1*	44*	-31	KCNQ2 W236L MoA=i
CC(CNC(=O)C(C)(C)C)NC(=O)C(C)(C)C (stereo not given)	i	nt	nt	nt	nt	nt	nt	nt
CC(=O)NNC(=O)c1[nH]c2ccc(Br)cc2c1-c1ccccc1	i	3.3	nt	nt	nt	nt	nt	nt
COc1cccc(CNC(=O)c2ccccc2NC(=O)C2=C(C)OCCS2)c1OC	i	nt	nt	nt	nt	nt	nt	nt
CN(Cc1ccccc1)C1(CNC(=O)CCC(F)(F)F)Cc2ccccc2C1	i	nt	nt	nt	nt	nt	nt	nt
CN(C)c1cccc(C(=O)OCC(=O)Nc2ccccc2-c2ccccc2)c1	i	0.47	nt	nt	nt	nt	nt	nt
O=c1c2cccnc2[nH]c(=S)n1CCC1=CCCCC1	i	12*	i	278%*	7.6*	-14	48*	-23	KCNQ2 W236L MoA=i
COCCN=C1N[C@@H](c2ccccc2)C(C(=O)OC)=C(C)N1Cc1ccccc1	i	nt	nt	nt	nt	nt	nt	nt
CC(=O)Nc1ccc(N/C=C/C(=O)C(C)(C)C)cc1	i	nt	nt	nt	nt	nt	nt	nt
